Cycloheximide cs – counter-screen for Shiga toxin inhibitors: cycloheximide protein synthesis inhibition; cell reporter, cycloheximide protein synthesis inhibition counterscreen; max response, %; hit rate 12% among 300,000; in the data active means max response mostly above about 13%, no sharp cut-off; inactive means mostly below about 14%; further: read at 38.3 µM for the half of the compounds with a filed dose; 0% is about no effect
Shiga toxin inh – Shiga toxin inhibition; hit rate 9.2% among 290,000; inhibition, % at 38.7 µM; AID 2315; Vero cells, Shiga toxin protein synthesis inhibition reporter; in the data active means inhibition mostly above about 28%, no sharp cut-off; inactive means mostly below about 43%; further: 0% is about no effect
Pf growth 96h – P. falciparum growth inhibition at 96 hour, primary screen for plastid delayed-death inhibitors; Potency, µM (highest dose often 28.7 µM), for the others: at the highest dose activity change, negative = inhibition, most hits filed as inhibitors; P. falciparum luciferase reporter growth, 96 h; AID 504834; hit rate 6.9% among 320,000; active means well fitted inhibition curve with a large enough effect; inconclusive means small, poorly fitted or top-dose-only effect, or another doubt; inactive means no such curve, though single readings can be large or run the other way; further: potency means the concentration at half of the fitted maximal effect; on the % scale 0 is the no-effect control and ±100 the full control effect
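Infected RBCs, 2% Hct / 0.05% parasitemia final; luciferase-reporter P. falciparum; cpd 96 h, 37 C, 5% CO2; luciferase detection reagent; luminescence.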
SARS PLP yeast – inhibitors of SARS-CoV papain-like protease in yeast; S. cerevisiae expressing SARS-CoV PLpro, growth rescue; Potency, µM (top dose mostly 32.9 µM), inactives show at the top dose activity, positive = growth rescue, actives largely listed as activators; hit rate 0.19% among 330,000; further: potency means the concentration at half of the fitted maximal effect; 0% is about no effect; nearly all actives have a fitted effect of over 55% in size
Pf growth 48h – P. falciparum growth inhibition at 48 hours (one generation) | P. falciparum luciferase growth in erythrocytes, 48 h | Potency, µM (series often up to 28.7 µM), for the others: at the top dose activity change, negative = inhibition, hits mostly inhibitors | hit rate 5.9% among 310,000 | AID 504832; active means well fitted inhibition curve with a large enough effect; inconclusive means small, poorly fitted or top-dose-only effect, or another doubt; inactive means no such curve, though single readings can be large or run the other way; further: potency means the concentration at half of the fitted maximal effect; on the % scale 0 is the no-effect control and ±100 the full control effect
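In quantitative HTS format, infected erythrocytes bearing luciferase-reporter parasites were treated for a single generation at 37 C. Luminescence after adding detection reagent served as the growth measure.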
NS1 function inh – inhibitors of influenza NS1 protein function. AID 2326. hit rate 0.4% among 270,000. Potency, µM (doses to about 46.1 µM), for the others: at the top dose activity, positive = more growth; further: potency means the concentration at half of the fitted maximal effect; actives are rising curves; nearly all actives have a fitted effect of over 50% in size
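Compounds were scored for reversing the slow growth caused by influenza A NS1 in S. cerevisiae, measured by optical density at 600 nm. Assay medium contained 2% galactose at pH 6.0; NS1-free yeast of the same strain were the positive control.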
* hit, by the source's call. Most compounds without a hit are left out; they make up all but 21% or so of the library. Unless noted, the call rests on the fitted dose curve.

Results for Cc1oc2c(c1C(=O)NCCO)CCCC2 ?
Cycloheximide cs: -5.8; Shiga toxin inh: -13.4; Pf growth 96h: 0.0131µM*; SARS PLP yeast: 7.2%; NS1 function inh: 6.8%

Results for CNCCCOc1cc(C)cc(C)c1C ?
Cycloheximide cs: -1.7; Shiga toxin inh: -11.7; Pf growth 96h: inconclusive; SARS PLP yeast: 0.7%; Pf growth 48h: -22.8%; NS1 function inh: -3.0%

How did CN(CC(=O)NCc1ccco1)S(=O)(=O)c1ccc2c(c1)c(=O)n(C)c(=O)n2C do in these assays?
Cycloheximide cs: 11.8; Shiga toxin inh: 13.0; Pf growth 96h: 3.4%; SARS PLP yeast: -0.5%; Pf growth 48h: -13.8%; NS1 function inh: -0.3%

What do the screens show for `Cc1ccc(C(C)C)cc1S(=O)(=O)NCc1ccccn1`?
Cycloheximide cs: 0.5; Shiga toxin inh: -9.8; Pf growth 96h: 2.1%; SARS PLP yeast: -0.8%; Pf growth 48h: 0.1%; NS1 function inh: -8.2%

How did O=C(NCCS(=O)(=O)N1CCCCCC1)c1ccccc1 do in these assays?
Pf growth 96h: 6.8%; SARS PLP yeast: 4.1%; Pf growth 48h: 2.1%

What do the screens show for `CCOC(=O)[C@@H]1[C@H]2COc3ccccc3[C@@H]2N2C(=O)N(c3ccc(Cl)cc3)C(=O)[C@@]12C`?
Cycloheximide cs: -1.4; Shiga toxin inh: -5.3; Pf growth 96h: 10.4%; SARS PLP yeast: -3.9%; Pf growth 48h: -6.1%; NS1 function inh: -4.6%

Results for O=C(Nc1ccc(N2CCOCC2)cc1)c1ccc([N+](=O)[O-])o1 ?
Cycloheximide cs: 37.3*; Shiga toxin inh: 58.8*; Pf growth 96h: 21.3%; SARS PLP yeast: 17.9%; Pf growth 48h: 19.2%; NS1 function inh: -41.2%

Results for COc1ccc(OC)c(Nc2c3ccccc3nc3ccccc23)c1 ?
Cycloheximide cs: 8.3; Shiga toxin inh: 16.3; Pf growth 96h: inconclusive; SARS PLP yeast: -3.6%; Pf growth 48h: 1.65µM*; NS1 function inh: -9.3%

What do the screens show for `CC(C)NC(=O)NC(=O)COC(=O)c1cc(S(=O)(=O)N2CCCCC2)ccc1N1CCOCC1`?
Cycloheximide cs: 12.3*; Shiga toxin inh: 43.8*; Pf growth 96h: inconclusive; SARS PLP yeast: 10.6%; Pf growth 48h: 8.28µM*; NS1 function inh: 5.3%

Results for C=C1CC2C(=O)N(Cc3cc(OC)ccc3OC)C(C(=O)OCC)(C(=O)OCC)C1N2C(=O)OC(C)(C)C (stereo not given) ?
Cycloheximide cs: 13.5; Shiga toxin inh: -2.0

Results for COC(=O)c1ccc(CSC2=NC[C@@H]3[C@@H]4C(=O)N(C)C(=O)[C@@H]4[C@](Cc4ccccc4)(C(=O)OC)N23)cc1 ?
SARS PLP yeast: -4.1%

What do the screens show for `Cc1cccc(CNC(=O)CCc2nnc(C3CCCCC3)o2)c1`?
Cycloheximide cs: 0.9; Shiga toxin inh: 2.1; Pf growth 96h: inconclusive; SARS PLP yeast: -1.0%; Pf growth 48h: 57.2%; NS1 function inh: -0.6%

What do the screens show for `N#CC1(N2CCN(C(=O)c3ccccc3)CC2)CCCCC1`?
Cycloheximide cs: -1.0; Shiga toxin inh: -0.6; Pf growth 96h: 149.0%; SARS PLP yeast: -5.3%; Pf growth 48h: 22.6%; NS1 function inh: 11.1%

What do the screens show for `Clc1ccc(-c2nnc(-c3ccccc3)o2)c(Cl)c1`?
Cycloheximide cs: 51.4*; Shiga toxin inh: 119.1; Pf growth 96h: 193.8%; SARS PLP yeast: -2.6%; Pf growth 48h: 135.2%; NS1 function inh: -25.6%

Results for CCOc1ccc(OCC)c(NC(=O)CSc2nnc(C3CC3)n2CC)c1 ?
Cycloheximide cs: -6.5; Shiga toxin inh: 22.5; Pf growth 96h: inconclusive; SARS PLP yeast: 1.6%; Pf growth 48h: -16.5%; NS1 function inh: 1.6%

Results for COc1cccc(-n2nnc3c(=O)n(Cc4c(F)cccc4Cl)cnc32)c1 ?
Cycloheximide cs: -4.3; Shiga toxin inh: -2.7; Pf growth 96h: 9.28µM*; SARS PLP yeast: 0.2%; Pf growth 48h: 7.6%; NS1 function inh: 2.2%
